Data taken from the supplement of paper PMC10849652.
Targets with a hit are over-represented here; the source holds about 8,800 in all. About 0.5% of all pairs of compound and target were hits. Values without a mark were called inactive.

Each target was assayed with C1=CC=C(C=C1)[C@H](COC2=CC3=C(C=C2)NC(=O)N3)NC(=O)C4=CC=CN(C4=O)CC5=CC(=C(C=C5)F)F (assay: log2 fold change, soluble protein after heating vs DMSO (PISA); higher = thermal stabilisation; K562 lysate, 10 uM; active = over 0.2 and 3.5 SD of the protein, either way, in both replicates (recomputed)).
Outline: (§1)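 Pellets of K562 cells were dounce-homogenised in PBS pH 7.4 with 1 mM MgCl2, and the crude extract was held at 1 mg/mL protein for a 30 min treatment with 10 μM compound. Aliquots were heated for 3 min over 48°C-58°C and pooled before NP-40 was added to 0.5% at 4°C. The supernatant from 21,000xg for 90 min was quantified by TMTpro 16plex LC-MS/MS with channel sums equalised. Values are reported from duplicates as log-two fold change in thermal stability relative to solvent controls.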

Sequence of UniProt P49674 (P49674 whole entry, looked up): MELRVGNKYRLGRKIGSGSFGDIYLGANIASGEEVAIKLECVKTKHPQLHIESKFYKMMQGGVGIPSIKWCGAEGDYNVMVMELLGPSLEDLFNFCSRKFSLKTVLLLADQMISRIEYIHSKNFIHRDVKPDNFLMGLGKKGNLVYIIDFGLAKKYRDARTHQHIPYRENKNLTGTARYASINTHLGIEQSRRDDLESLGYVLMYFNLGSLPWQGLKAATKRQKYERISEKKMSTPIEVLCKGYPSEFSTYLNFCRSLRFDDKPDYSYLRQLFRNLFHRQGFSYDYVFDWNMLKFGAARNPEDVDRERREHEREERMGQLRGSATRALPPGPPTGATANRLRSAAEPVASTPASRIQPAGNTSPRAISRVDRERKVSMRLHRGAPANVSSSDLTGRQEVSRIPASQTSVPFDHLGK
Sequence of UniProt O75122 (O75122 whole entry, looked up): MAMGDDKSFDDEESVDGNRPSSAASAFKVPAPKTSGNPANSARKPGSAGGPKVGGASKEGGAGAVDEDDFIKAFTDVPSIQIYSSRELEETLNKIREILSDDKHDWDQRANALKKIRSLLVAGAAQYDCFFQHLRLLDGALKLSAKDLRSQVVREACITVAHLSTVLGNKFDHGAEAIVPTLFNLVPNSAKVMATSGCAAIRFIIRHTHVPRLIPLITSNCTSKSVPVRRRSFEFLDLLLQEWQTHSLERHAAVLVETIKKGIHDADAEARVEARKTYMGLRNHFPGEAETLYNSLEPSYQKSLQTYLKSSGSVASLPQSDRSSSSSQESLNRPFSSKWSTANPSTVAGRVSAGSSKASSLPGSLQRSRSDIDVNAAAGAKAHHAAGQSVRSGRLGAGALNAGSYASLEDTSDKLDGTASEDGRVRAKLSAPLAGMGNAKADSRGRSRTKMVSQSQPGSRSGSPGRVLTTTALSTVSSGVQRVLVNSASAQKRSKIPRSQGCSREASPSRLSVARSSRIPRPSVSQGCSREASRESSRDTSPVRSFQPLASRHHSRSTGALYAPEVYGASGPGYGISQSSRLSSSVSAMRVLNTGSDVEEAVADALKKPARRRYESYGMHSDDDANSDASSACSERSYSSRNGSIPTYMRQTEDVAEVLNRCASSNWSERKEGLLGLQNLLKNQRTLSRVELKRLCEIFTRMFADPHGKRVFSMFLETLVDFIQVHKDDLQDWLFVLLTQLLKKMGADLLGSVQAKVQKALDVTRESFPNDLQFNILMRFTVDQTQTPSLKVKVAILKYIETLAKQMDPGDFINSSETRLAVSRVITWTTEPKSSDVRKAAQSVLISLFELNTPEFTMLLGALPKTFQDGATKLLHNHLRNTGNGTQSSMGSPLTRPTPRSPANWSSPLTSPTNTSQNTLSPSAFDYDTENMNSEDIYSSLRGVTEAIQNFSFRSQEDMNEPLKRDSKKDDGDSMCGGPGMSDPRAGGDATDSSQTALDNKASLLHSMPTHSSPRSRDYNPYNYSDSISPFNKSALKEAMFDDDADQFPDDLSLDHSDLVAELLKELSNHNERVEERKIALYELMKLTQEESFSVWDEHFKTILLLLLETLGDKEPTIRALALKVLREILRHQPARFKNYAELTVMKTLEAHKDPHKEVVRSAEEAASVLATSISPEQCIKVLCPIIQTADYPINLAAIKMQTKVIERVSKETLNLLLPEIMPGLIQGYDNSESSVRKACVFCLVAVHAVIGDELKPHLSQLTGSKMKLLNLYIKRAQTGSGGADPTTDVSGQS
Sequence of UniProt Q8WYA6 (Q8WYA6 whole entry, looked up): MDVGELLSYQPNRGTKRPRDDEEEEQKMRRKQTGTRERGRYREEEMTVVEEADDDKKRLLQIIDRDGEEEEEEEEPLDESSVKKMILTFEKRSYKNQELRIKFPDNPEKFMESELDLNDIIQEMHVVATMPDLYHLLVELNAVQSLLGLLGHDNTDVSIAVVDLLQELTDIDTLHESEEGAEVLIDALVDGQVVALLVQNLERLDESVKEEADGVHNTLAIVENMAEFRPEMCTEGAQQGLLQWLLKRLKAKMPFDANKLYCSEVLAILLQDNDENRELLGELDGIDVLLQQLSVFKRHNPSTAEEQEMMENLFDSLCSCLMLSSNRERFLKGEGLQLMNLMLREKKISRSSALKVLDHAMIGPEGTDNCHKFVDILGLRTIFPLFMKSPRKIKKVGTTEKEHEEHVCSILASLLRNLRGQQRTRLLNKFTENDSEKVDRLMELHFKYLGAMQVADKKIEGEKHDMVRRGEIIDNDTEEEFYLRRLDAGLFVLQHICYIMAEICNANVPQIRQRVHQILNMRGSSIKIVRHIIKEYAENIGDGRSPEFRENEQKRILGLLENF
Sequence of UniProt Q16850 (Q16850 whole entry, looked up): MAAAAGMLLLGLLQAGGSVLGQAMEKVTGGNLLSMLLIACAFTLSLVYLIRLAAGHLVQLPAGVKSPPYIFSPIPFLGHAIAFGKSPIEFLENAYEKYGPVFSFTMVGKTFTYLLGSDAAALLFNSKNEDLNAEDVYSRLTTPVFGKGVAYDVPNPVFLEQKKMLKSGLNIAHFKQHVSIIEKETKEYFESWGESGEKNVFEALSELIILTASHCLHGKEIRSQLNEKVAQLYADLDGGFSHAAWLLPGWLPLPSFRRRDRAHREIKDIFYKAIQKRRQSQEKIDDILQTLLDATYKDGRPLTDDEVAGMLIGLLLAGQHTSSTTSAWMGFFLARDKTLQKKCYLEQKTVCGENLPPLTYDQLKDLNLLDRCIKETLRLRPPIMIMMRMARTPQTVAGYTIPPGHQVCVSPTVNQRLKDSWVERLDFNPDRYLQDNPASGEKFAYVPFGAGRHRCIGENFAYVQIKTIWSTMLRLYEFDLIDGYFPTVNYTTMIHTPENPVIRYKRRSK
Sequence of UniProt Q5RI15 (Q5RI15 whole entry, looked up): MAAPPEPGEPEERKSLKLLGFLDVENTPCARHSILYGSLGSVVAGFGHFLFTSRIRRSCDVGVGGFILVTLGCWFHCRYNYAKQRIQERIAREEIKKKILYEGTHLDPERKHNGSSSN
Sequence of UniProt P83436 (P83436 whole entry, looked up): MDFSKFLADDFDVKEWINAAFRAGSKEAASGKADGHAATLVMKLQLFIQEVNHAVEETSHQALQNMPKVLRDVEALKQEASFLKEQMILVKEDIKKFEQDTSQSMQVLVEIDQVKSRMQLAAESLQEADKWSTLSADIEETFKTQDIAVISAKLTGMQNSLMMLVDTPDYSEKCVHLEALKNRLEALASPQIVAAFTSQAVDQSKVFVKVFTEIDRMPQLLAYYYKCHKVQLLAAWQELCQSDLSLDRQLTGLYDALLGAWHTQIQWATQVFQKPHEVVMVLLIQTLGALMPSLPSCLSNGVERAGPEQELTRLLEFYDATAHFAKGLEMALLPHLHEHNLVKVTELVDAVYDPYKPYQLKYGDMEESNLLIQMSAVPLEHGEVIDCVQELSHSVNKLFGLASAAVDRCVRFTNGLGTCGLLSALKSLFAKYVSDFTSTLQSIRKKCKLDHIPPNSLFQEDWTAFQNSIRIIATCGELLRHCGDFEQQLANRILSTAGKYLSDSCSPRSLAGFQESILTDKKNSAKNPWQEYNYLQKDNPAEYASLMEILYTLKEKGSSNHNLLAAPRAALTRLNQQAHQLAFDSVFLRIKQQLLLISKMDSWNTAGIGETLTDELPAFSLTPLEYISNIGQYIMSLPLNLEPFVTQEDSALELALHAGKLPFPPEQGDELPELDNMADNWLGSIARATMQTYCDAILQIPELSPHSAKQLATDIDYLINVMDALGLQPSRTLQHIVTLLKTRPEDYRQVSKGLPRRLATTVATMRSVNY
Sequence of UniProt O14757 (O14757 whole entry, looked up): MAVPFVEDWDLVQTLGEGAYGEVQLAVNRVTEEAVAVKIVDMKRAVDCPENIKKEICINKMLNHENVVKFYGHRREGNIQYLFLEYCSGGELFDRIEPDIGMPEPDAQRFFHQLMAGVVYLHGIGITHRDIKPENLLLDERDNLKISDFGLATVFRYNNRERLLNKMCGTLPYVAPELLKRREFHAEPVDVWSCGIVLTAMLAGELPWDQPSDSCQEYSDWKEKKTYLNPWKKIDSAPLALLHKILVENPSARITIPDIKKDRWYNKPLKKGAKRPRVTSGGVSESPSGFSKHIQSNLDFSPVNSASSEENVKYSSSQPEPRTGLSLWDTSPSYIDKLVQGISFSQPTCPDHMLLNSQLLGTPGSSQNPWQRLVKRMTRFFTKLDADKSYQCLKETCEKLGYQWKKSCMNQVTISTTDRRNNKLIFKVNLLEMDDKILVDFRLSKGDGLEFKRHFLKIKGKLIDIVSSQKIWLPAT
Sequence of UniProt P33240 (P33240 whole entry, looked up): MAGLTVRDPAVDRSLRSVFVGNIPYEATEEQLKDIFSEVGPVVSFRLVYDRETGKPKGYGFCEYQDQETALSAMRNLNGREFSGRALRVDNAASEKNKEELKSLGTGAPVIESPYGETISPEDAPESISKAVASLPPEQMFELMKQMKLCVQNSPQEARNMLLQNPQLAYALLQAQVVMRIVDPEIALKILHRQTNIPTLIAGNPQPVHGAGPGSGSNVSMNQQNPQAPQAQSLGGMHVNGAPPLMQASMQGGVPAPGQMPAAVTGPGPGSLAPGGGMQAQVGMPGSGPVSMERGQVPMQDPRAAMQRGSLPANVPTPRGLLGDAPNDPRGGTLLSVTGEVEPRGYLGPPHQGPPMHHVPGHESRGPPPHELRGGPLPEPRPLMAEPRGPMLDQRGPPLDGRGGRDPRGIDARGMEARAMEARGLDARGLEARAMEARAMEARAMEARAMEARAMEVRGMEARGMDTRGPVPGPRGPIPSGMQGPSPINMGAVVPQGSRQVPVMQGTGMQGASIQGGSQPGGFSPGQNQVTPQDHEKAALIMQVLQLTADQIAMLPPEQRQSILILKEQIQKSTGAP
Sequence of UniProt O75911 (O75911 whole entry, looked up): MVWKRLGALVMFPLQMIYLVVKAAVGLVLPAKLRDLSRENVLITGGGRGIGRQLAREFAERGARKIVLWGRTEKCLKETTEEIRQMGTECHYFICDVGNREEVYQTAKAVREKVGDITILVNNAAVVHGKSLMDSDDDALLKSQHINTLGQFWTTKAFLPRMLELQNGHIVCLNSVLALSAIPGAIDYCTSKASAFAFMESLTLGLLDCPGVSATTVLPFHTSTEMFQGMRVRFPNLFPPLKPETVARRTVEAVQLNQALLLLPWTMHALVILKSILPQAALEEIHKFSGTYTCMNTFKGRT

Which log2 fold change does the source give for CLASP2 (UniProt O75122) here?
The log2 fold change was 0.16.

With CTNNBL1 (UniProt Q8WYA6) as the target, how does the log2 fold change read?
Its log2 fold change is -0.003.

How did the log2 fold change turn out when CSTF2 (UniProt P33240) was run?
Its log2 fold change is -0.027.

For CHEK1 (UniProt O14757), which log2 fold change is on record?
The log2 fold change was 0.025.

How did the log2 fold change turn out when DOCK7 (UniProt Q96N67) was run?
The log2 fold change was 0.071.

For COX20 isoform 2 (UniProt Q5RI15), which log2 fold change is on record?
The log2 fold change was 0.01.

How did the log2 fold change turn out when CYP51A1 (UniProt Q16850) was run?
Its log2 fold change is 0.028.

CNOT6L (UniProt Q96LI5) was tested. Which log2 fold change did it give?
Its log2 fold change is -0.014.

How did the log2 fold change turn out when CXorf38 (UniProt Q8TB03) was run?
The log2 fold change was 0.021.

With CSNK1E (UniProt P49674) as the target, how does the log2 fold change read?
Its log2 fold change is -0.004.

For COG7 (UniProt P83436), which log2 fold change is on record?
Its log2 fold change is -0.026.

The targets below were run with CC1=C(SC2=C1C(=N[C@H](C3=NN=C(N32)C)CC(=O)N)C4=CC=C(C=C4)Cl)C in the same assay as above.
Outline: as §1

CLPB isoform 2 (UniProt Q9H078) was tested. Which log2 fold change did it give?
Its log2 fold change is -0.012.

CMSS1 (UniProt Q9BQ75) was tested. Which log2 fold change did it give?
Its log2 fold change is -0.069.

For CTPS2 (UniProt Q9NRF8), which log2 fold change is on record?
Its log2 fold change is -0.009.

For COG2 (UniProt Q14746), which log2 fold change is on record?
Its log2 fold change is -0.034.

With COTL1 (UniProt Q14019) as the target, how does the log2 fold change read?
The log2 fold change was -0.019.

CNOT2 (UniProt Q9NZN8) was tested. Which log2 fold change did it give?
Its log2 fold change is -0.016.

Which log2 fold change does the source give for COG5 isoform 2 (UniProt Q9UP83) here?
The log2 fold change was 0.045.

How did the log2 fold change turn out when DLG3 isoform 2 (UniProt Q92796) was run?
Its log2 fold change is -0.082.

Which log2 fold change does the source give for COG3 (UniProt Q96JB2) here?
Its log2 fold change is -0.015.

How did the log2 fold change turn out when DHRS3 (UniProt O75911) was run?
The log2 fold change was 0.064.

How did the log2 fold change turn out when DENND6A (UniProt Q8IWF6) was run?
The log2 fold change was -0.008.

Which log2 fold change does the source give for DHCR7 (UniProt Q9UBM7) here?
The log2 fold change was 0.028.

For CKAP5 (UniProt Q14008), which log2 fold change is on record?
Its log2 fold change is -0.019.

Which log2 fold change does the source give for DFFB (UniProt O76075) here?
The log2 fold change was -0.057.

With CNOT4 isoform 9 (UniProt O95628) as the target, how does the log2 fold change read?
Its log2 fold change is 0.081.

With DOCK8 (UniProt Q8NF50) as the target, how does the log2 fold change read?
Its log2 fold change is -0.004.

How did the log2 fold change turn out when CIB1 (UniProt Q99828) was run?
Its log2 fold change is -0.272 (active).

DAZAP1 (UniProt Q96EP5) was tested. Which log2 fold change did it give?
Its log2 fold change is -0.046.

With CSPP1 (UniProt Q1MSJ5) as the target, how does the log2 fold change read?
The log2 fold change was 0.001.

How did the log2 fold change turn out when DENND1B (UniProt Q6P3S1) was run?
Its log2 fold change is -0.205.

DGCR8 (UniProt Q8WYQ5) was tested. Which log2 fold change did it give?
The log2 fold change was 0.063.

For CKM (UniProt P06732), which log2 fold change is on record?
Its log2 fold change is -0.027.

With CSNK2B (UniProt P67870) as the target, how does the log2 fold change read?
The log2 fold change was 0.024.

CLASP2 (UniProt O75122) was tested. Which log2 fold change did it give?
The log2 fold change was -0.248.

For CTNNBL1 (UniProt Q8WYA6), which log2 fold change is on record?
Its log2 fold change is 0.

With CSTF2 (UniProt P33240) as the target, how does the log2 fold change read?
Its log2 fold change is 0.021.

For CHEK1 (UniProt O14757), which log2 fold change is on record?
The log2 fold change was 0.021.

How did the log2 fold change turn out when DOCK7 (UniProt Q96N67) was run?
Its log2 fold change is 0.095.

With COX20 isoform 2 (UniProt Q5RI15) as the target, how does the log2 fold change read?
The log2 fold change was -0.047.

With CYP51A1 (UniProt Q16850) as the target, how does the log2 fold change read?
The log2 fold change was -0.105.

How did the log2 fold change turn out when CNOT6L (UniProt Q96LI5) was run?
The log2 fold change was 0.017.

Which log2 fold change does the source give for CXorf38 (UniProt Q8TB03) here?
Its log2 fold change is 0.007.

For CSNK1E (UniProt P49674), which log2 fold change is on record?
The log2 fold change was -0.072.

How did the log2 fold change turn out when COG7 (UniProt P83436) was run?
The log2 fold change was 0.026.
